# Test results taken from PubChem BioAssay AID1159580 (chemical genetic matrix, 2015).
# Values joined by “and” are separate entries in the source; they are usually repeats but may differ in a detail not shown here. Equal entries are not always repeated. Out of some 5,500 compounds screened, about 2,000 (36%) were called active. About 18% were inconclusive and are not listed. Cut-off read from the data, not from the text of the source: active = normalized growth mostly below about 0.91 (no sharp cut-off); inconclusive = no clear call, values can overlap the other calls; inactive = mostly above about 0.92. The list shows a part of the results. The source holds several records for some structures; these can differ, active in one and inactive in another.
# Assay: chemical genetic growth profiling, strain panel (AID 1159580);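 note: tested at 20 µM; growth read once vehicle control cultures reached saturation at 30 °C; 1 = growth at the plate median or of vehicle wells; lower values mean less growth of the strain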
# Details: growth OD
compound,measurement,setting,value
C/C=C/CC(C)C(O)C1C(=O)NC(CC)C(=O)N(C)CC(=O)N(C)C(CC(C)C)C(=O)NC(C(C)C)C(=O)N(C)C(CC(C)C)C(=O)NC(C)C(=O)NC(C)C(=O)N(C)C(CC(C)C)C(=O)N(C)C(CC(C)C)C(=O)N(C)C(C(C)C)C(=O)N1C (stereo unspecified),normalized growth,"S. cerevisiae deletion strains, locus YJR075W, strain HOC1, stronger effect = lower value",0.978 (inactive)
same,normalized growth,"S. cerevisiae deletion strains, locus YKL009W, strain mrt4, stronger effect = lower value",1.01 (inactive)
same,normalized growth,"S. cerevisiae deletion strains, locus YKL068W, stronger effect = lower value",1 (inactive)
same,normalized growth,"S. cerevisiae deletion strains, locus YKL085W, strain MDH1 (second series), stronger effect = lower value",0.984 (inactive)
same,normalized growth,"S. cerevisiae deletion strains, locus YKL085W, strain MDH1, stronger effect = lower value",0.984 (inactive)
same,normalized growth,"S. cerevisiae deletion strains, locus YKL160W, strain elf1, stronger effect = lower value",1.04 (inactive)
same,normalized growth,"S. cerevisiae deletion strains, locus YKL190W, strain CNB1, stronger effect = lower value",0.999 (inactive)
same,normalized growth,"S. cerevisiae deletion strains, locus YKR001C, strain vps1, stronger effect = lower value",0.619 (active)
same,normalized growth,"S. cerevisiae deletion strains, locus YKR026C, strain gcn3, stronger effect = lower value",1.01 (inactive)
same,normalized growth,"S. cerevisiae deletion strains, locus YKR091W, strain srl3, stronger effect = lower value",1.02 (inactive)
same,normalized growth,"S. cerevisiae deletion strains, locus YLL001W, strain dnm1, stronger effect = lower value",1.02 (inactive)
same,normalized growth,"S. cerevisiae deletion strains, locus YLL026W, stronger effect = lower value",1.01 (inactive)
same,normalized growth,"S. cerevisiae deletion strains, locus YLL041C, strain sdh2, stronger effect = lower value",1.02 (inactive)
same,normalized growth,"S. cerevisiae deletion strains, locus YLR027C, strain aat2, stronger effect = lower value",1.02 (inactive)
same,normalized growth,"S. cerevisiae deletion strains, locus YLR039C, strain RIC1, stronger effect = lower value",0.621 (active)
same,normalized growth,"S. cerevisiae deletion strains, locus YLR058C, strain SHM2, stronger effect = lower value",1.01 (inactive)
same,normalized growth,"S. cerevisiae deletion strains, locus YLR102C, strain apc9, stronger effect = lower value",1.01 (inactive)
same,normalized growth,"S. cerevisiae deletion strains, locus YLR113W, strain HOG1, stronger effect = lower value",0.986 (inactive)
same,normalized growth,"S. cerevisiae deletion strains, locus YLR221C, strain rsa3, stronger effect = lower value",1.02 (inactive)
same,normalized growth,"S. cerevisiae deletion strains, locus YLR258W, strain gsy2, stronger effect = lower value",1.01 (inactive)
same,normalized growth,"S. cerevisiae deletion strains, locus YLR262C, strain YPT6 (second series), stronger effect = lower value",0.573 (active)
same,normalized growth,"S. cerevisiae deletion strains, locus YLR262C, strain YPT6, stronger effect = lower value",0.509 (active)
same,normalized growth,"S. cerevisiae deletion strains, locus YLR268W, strain sec22, stronger effect = lower value",1.01 (inactive)
same,normalized growth,"S. cerevisiae deletion strains, locus YLR320W, strain mms22, stronger effect = lower value",1.01 (inactive)
same,normalized growth,"S. cerevisiae deletion strains, locus YLR330W, strain CHS5, stronger effect = lower value",1.01 (inactive)
same,normalized growth,"S. cerevisiae deletion strains, locus YLR342W, strain FKS1 (second series), stronger effect = lower value",0.173 (active)
same,normalized growth,"S. cerevisiae deletion strains, locus YLR342W, strain FKS1, stronger effect = lower value",0.247 (active)
same,normalized growth,"S. cerevisiae deletion strains, locus YLR357W, strain rsc2, stronger effect = lower value",0.978 (inactive)
same,normalized growth,"S. cerevisiae deletion strains, locus YLR370C, strain arc18, stronger effect = lower value",1.01 (inactive)
same,normalized growth,"S. cerevisiae deletion strains, locus YLR371W, strain rom2, stronger effect = lower value",1.03 (inactive)
same,normalized growth,"S. cerevisiae deletion strains, locus YLR384C, strain iki3, stronger effect = lower value",1.01 (inactive)
same,normalized growth,"S. cerevisiae deletion strains, locus YLR418C, strain cdc73, stronger effect = lower value",0.925 (inactive)
same,normalized growth,"S. cerevisiae deletion strains, locus YML016C, strain PPZ1, stronger effect = lower value",1.02 (inactive)
same,normalized growth,"S. cerevisiae deletion strains, locus YML032C, strain rad52, stronger effect = lower value",1.04 (inactive)
same,normalized growth,"S. cerevisiae deletion strains, locus YML120C, strain ndi1, stronger effect = lower value",1.02 (inactive)
same,normalized growth,"S. cerevisiae deletion strains, locus YML124C, strain tub3, stronger effect = lower value",1.03 (inactive)
same,normalized growth,"S. cerevisiae deletion strains, locus YMR058W, strain fet3, stronger effect = lower value",1.02 (inactive)
same,normalized growth,"S. cerevisiae deletion strains, locus YMR078C, strain ctf18, stronger effect = lower value",1.01 (inactive)
same,normalized growth,"S. cerevisiae deletion strains, locus YMR125W, strain sto1, stronger effect = lower value",0.915 (inactive)
same,normalized growth,"S. cerevisiae deletion strains, locus YMR129W, stronger effect = lower value",1.01 (inactive)
same,normalized growth,"S. cerevisiae deletion strains, locus YMR205C, strain PFK2, stronger effect = lower value",0.978 (inactive)
same,normalized growth,"S. cerevisiae deletion strains, locus YMR223W, strain ubp8, stronger effect = lower value",1.04 (inactive)
same,normalized growth,"S. cerevisiae deletion strains, locus YMR231W, strain pep5, stronger effect = lower value",0.404 (active)
same,normalized growth,"S. cerevisiae deletion strains, locus YMR263W, strain SAP30, stronger effect = lower value",0.99 (inactive)
same,normalized growth,"S. cerevisiae deletion strains, locus YMR307W, strain GAS1, stronger effect = lower value",0.292 (active) and 1.01 (inactive)
same,normalized growth,"S. cerevisiae deletion strains, locus YNL067W, strain RPL9B, stronger effect = lower value",0.97 (inactive)
same,normalized growth,"S. cerevisiae deletion strains, locus YNL071W, strain lat1, stronger effect = lower value",1.03 (inactive)
same,normalized growth,"S. cerevisiae deletion strains, locus YNL128W, strain TEP1, stronger effect = lower value",0.948 (inactive)
same,normalized growth,"S. cerevisiae deletion strains, locus YNL153C, strain GIM3, stronger effect = lower value",0.97 (inactive)
same,normalized growth,"S. cerevisiae deletion strains, locus YNL175C, strain NOP13, stronger effect = lower value",0.963 (inactive)
same,normalized growth,"S. cerevisiae deletion strains, locus YNL183C, strain NPR1, stronger effect = lower value",0.955 (inactive)
same,normalized growth,"S. cerevisiae deletion strains, locus YNL197C, strain WHI3, stronger effect = lower value",0.955 (inactive)
same,normalized growth,"S. cerevisiae deletion strains, locus YNL209W, strain ssb2, stronger effect = lower value",1.01 (inactive)
same,normalized growth,"S. cerevisiae deletion strains, locus YNL224C, strain SQS1, stronger effect = lower value",0.966 (inactive)
same,normalized growth,"S. cerevisiae deletion strains, locus YNL233W, strain BNI4, stronger effect = lower value",0.986 (inactive)
same,normalized growth,"S. cerevisiae deletion strains, locus YNL248C, strain rpa49, stronger effect = lower value",1.02 (inactive)
same,normalized growth,"S. cerevisiae deletion strains, locus YNL250W, strain rad50, stronger effect = lower value",1.01 (inactive)
same,normalized growth,"S. cerevisiae deletion strains, locus YNL271C, strain bni1, stronger effect = lower value",1.01 (inactive)
same,normalized growth,"S. cerevisiae deletion strains, locus YNL298W, strain CLA4, stronger effect = lower value",0.987 (inactive)
same,normalized growth,"S. cerevisiae deletion strains, locus YNL307C, strain MCK1, stronger effect = lower value",1.04 (inactive)
same,normalized growth,"S. cerevisiae deletion strains, locus YNL322C, strain KRE1 (second series), stronger effect = lower value",1.01 (inactive)
same,normalized growth,"S. cerevisiae deletion strains, locus YNL322C, strain KRE1, stronger effect = lower value",1.03 (inactive) and 1 (inactive)
same,normalized growth,"S. cerevisiae deletion strains, locus YNR049C, strain mso1, stronger effect = lower value",1.02 (inactive)
same,normalized growth,"S. cerevisiae deletion strains, locus YNR052C, strain pop2, stronger effect = lower value",1.04 (inactive)
same,normalized growth,"S. cerevisiae deletion strains, locus YOL006C, strain TOP1, stronger effect = lower value",0.83 (inactive)
same,normalized growth,"S. cerevisiae deletion strains, locus YOL012C, strain htz1",1.73 (inactive)
same,normalized growth,"S. cerevisiae deletion strains, locus YOL147C, strain pex11, stronger effect = lower value",1.02 (inactive)
same,normalized growth,"S. cerevisiae deletion strains, locus YOR001W, strain rrp6, stronger effect = lower value",1.03 (inactive)
same,normalized growth,"S. cerevisiae deletion strains, locus YOR061W, strain CKA2, stronger effect = lower value",0.967 (inactive)
same,normalized growth,"S. cerevisiae deletion strains, locus YOR069W, strain VPS5, stronger effect = lower value",1.02 (inactive)
same,normalized growth,"S. cerevisiae deletion strains, locus YOR070C, strain gyp1, stronger effect = lower value",1.01 (inactive)
same,normalized growth,"S. cerevisiae deletion strains, locus YOR080W, strain dia2, stronger effect = lower value",1 (inactive)
same,normalized growth,"S. cerevisiae deletion strains, locus YOR083W, strain WHI5 (second series), stronger effect = lower value",0.869 (inactive)
same,normalized growth,"S. cerevisiae deletion strains, locus YOR083W, strain WHI5, stronger effect = lower value",1.02 (inactive)
same,normalized growth,"S. cerevisiae deletion strains, locus YOR106W, strain vam3, stronger effect = lower value",0.975 (inactive)
same,normalized growth,"S. cerevisiae deletion strains, locus YOR136W, strain idh2, stronger effect = lower value",1.03 (inactive)
same,normalized growth,"S. cerevisiae deletion strains, locus YOR144C, strain elg1, stronger effect = lower value",1.02 (inactive)
same,normalized growth,"S. cerevisiae deletion strains, locus YOR184W, strain ser1, stronger effect = lower value",1.03 (inactive)
same,normalized growth,"S. cerevisiae deletion strains, locus YOR231W, strain MKK1, stronger effect = lower value",0.975 (inactive)
same,normalized growth,"S. cerevisiae deletion strains, locus YOR265W, strain rbl2, stronger effect = lower value",1.02 (inactive)
same,normalized growth,"S. cerevisiae deletion strains, locus YOR270C, strain vph1, stronger effect = lower value",0.895 (inactive)
same,normalized growth,"S. cerevisiae deletion strains, locus YOR290C, strain snf2, stronger effect = lower value",0.995 (inactive)
same,normalized growth,"S. cerevisiae deletion strains, locus YOR316C, strain cot1, stronger effect = lower value",1.01 (inactive)
same,normalized growth,"S. cerevisiae deletion strains, locus YPL051W, strain arl3, stronger effect = lower value",1.02 (inactive)
same,normalized growth,"S. cerevisiae deletion strains, locus YPL055C, strain LGE1, stronger effect = lower value",0.949 (inactive)
same,normalized growth,"S. cerevisiae deletion strains, locus YPL078C, strain atp4, stronger effect = lower value",1.02 (inactive)
same,normalized growth,"S. cerevisiae deletion strains, locus YPL106C, strain sse1, stronger effect = lower value",0.944 (inactive)
same,normalized growth,"S. cerevisiae deletion strains, locus YPL240C, strain hsp82, stronger effect = lower value",1.02 (inactive)
same,normalized growth,"S. cerevisiae deletion strains, locus YPL241C, strain CIN2, stronger effect = lower value",1.01 (inactive) and 0.975 (inactive)
same,normalized growth,"S. cerevisiae deletion strains, locus YPL256C, strain CLN2, stronger effect = lower value",1.02 (inactive)
same,normalized growth,"S. cerevisiae deletion strains, locus YPR119W, strain clb2, stronger effect = lower value",1.02 (inactive)
same,normalized growth,"S. cerevisiae deletion strains, locus YPR141C, strain kar3, stronger effect = lower value",1 (inactive)
same,normalized growth,"S. cerevisiae deletion strains, locus YPR163C, strain tif3, stronger effect = lower value",1.02 (inactive)
same,normalized growth,"S. cerevisiae deletion strains, locus YPR167C, strain met16, stronger effect = lower value",1.02 (inactive)
same,normalized growth,"S. cerevisiae deletion strains, strain wtn01, stronger effect = lower value",1.02 (inactive)
same,normalized growth,"S. cerevisiae strains, strain wild type, stronger effect = lower value",1 (inactive)
